# Results from article PMC8384837, “Expanding the binding specificity for RNA recognition by a PUF domain”.
# Positions count from the first letter of the chain named.
# Key:
# Test in all cases: yeast three-hybrid, YBZ-1, SC-Leu-His + 0.5 mM 3-AT, 4 days
# Details in all cases: tags: N-Gal4 AD-HA kept; label: inside an RPR1-promoter hybrid RNA with tandem MS2 sites; ssRNA
# [1] = molecular target: PUM1 PUF domain R5-LWG (Homo sapiens, UniProt Q14671 828-1176, C1007L;R1008W;Q1011G)
# Method in brief: (§1)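 The interaction score is the logarithmic change in variant frequency from input to selection. It uses log2, with a pseudocount of 1 for absent variants, and frequencies came from PCR-amplified, Illumina-sequenced repeat regions. The libraries were Pumilio-1 PUF domains randomized at the three base-contacting residues per repeat, co-expressed with matching RNA elements in strain YBZ-1 (LexA–MS2 coat fusion, HIS3 reporter). Plating lasted four days on SC-Leu (input) or SC-Leu-His + 0.5 mM 3-AT (selection).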
# [2] = molecular target: T1, PUM1 PUF domain R6-CYL (Homo sapiens, UniProt Q14671 828-1176, N1043C;Q1047L)
# T1 sequence: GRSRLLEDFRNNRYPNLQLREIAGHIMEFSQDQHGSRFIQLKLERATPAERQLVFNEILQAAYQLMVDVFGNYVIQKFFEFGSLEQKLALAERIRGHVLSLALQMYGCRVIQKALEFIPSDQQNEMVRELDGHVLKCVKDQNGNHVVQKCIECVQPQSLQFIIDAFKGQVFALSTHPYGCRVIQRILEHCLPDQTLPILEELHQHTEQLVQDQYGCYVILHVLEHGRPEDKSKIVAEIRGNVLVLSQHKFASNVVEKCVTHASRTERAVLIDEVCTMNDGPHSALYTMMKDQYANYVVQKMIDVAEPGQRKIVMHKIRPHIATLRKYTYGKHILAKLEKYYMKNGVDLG
# Method in brief: as §1
# [3] = molecular target: PUM1 PUF domain R4-RHV (Homo sapiens, UniProt Q14671 828-1176, N971R;Q975V)
# Method in brief: as §1
# [4] = molecular target: PUM1 PUF domain R4-FGS (Homo sapiens, UniProt Q14671 828-1176, N971F;H972G;Q975S)
# Method in brief: as §1
# [5] = molecular target: PUM1 PUF domain R3-FSE (Homo sapiens, UniProt Q14671 828-1176, C935F;R936S;Q939E)
# Method in brief: as §1
# [6] = molecular target: PUM1 PUF domain R3-MWS (Homo sapiens, UniProt Q14671 828-1176, C935M;R936W;Q939S)
# Method in brief: as §1
# [7] = molecular target: T2, PUM1 PUF domain R6-MWE (Homo sapiens, UniProt Q14671 828-1176, N1043M;Y1044W;Q1047E)
# T2 sequence: T1 sequence with C216M, Y217W, L220E
# Method in brief: as §1
# [8] = molecular target: PUM1 PUF domain R8-YWK (Homo sapiens, UniProt Q14671 828-1176, N1122Y;Y1123W;Q1126K)
# Method in brief: as §1
# [9] = molecular target: PUM1 PUF domain R7-RVI (Homo sapiens, UniProt Q14671 828-1176, S1079R;N1080V;E1083I)
# Method in brief: as §1
# [10] = molecular target: PUM1 PUF domain R1-RGQ (Homo sapiens, UniProt Q14671 828-1176, S863R;R864G)
# Method in brief: as §1
sequence,measurement,setting,value
GGCUAGAACUAGUGGAUCCCCCGGCGCCCGGCGGCUCGAGCCCGGGUAAGUGUUAAUAGUCUGCAUGCCGCCGGGCGCCAUGCCUGCAGGUCGACUCUAGAAAACAUG,binding signal,[1],3.88 log2 enrichment (interaction score)
GGCUAGAACUAGUGGAUCCCCCGGCGCCCGGCGGCUCGAGCCCGGGUAAGUGAAAAUAGUCUGCAUGCCGCCGGGCGCCAUGCCUGCAGGUCGACUCUAGAAAACAUG,binding signal,[2],5.18 log2 enrichment (interaction score)
GGCUAGAACUAGUGGAUCCCCCGGCGCCCGGCGGCUCGAGCCCGGGUAAGUGUACAUAGUCUGCAUGCCGCCGGGCGCCAUGCCUGCAGGUCGACUCUAGAAAACAUG,binding signal,[3],2.18 log2 enrichment (interaction score)
same,binding signal,[4],2.32 log2 enrichment (interaction score)
GGCUAGAACUAGUGGAUCCCCCGGCGCCCGGCGGCUCGAGCCCGGGUAAGUGUAUAUAGUCUGCAUGCCGCCGGGCGCCAUGCCUGCAGGUCGACUCUAGAAAACAUG,binding signal,[3],4.8 log2 enrichment (interaction score)
same,binding signal,[4],2.78 log2 enrichment (interaction score)
GGCUAGAACUAGUGGAUCCCCCGGCGCCCGGCGGCUCGAGCCCGGGUAAGUGUAAGUAGUCUGCAUGCCGCCGGGCGCCAUGCCUGCAGGUCGACUCUAGAAAACAUG,binding signal,[5],3.22 log2 enrichment (interaction score)
same,binding signal,[6],5.62 log2 enrichment (interaction score)
GGCUAGAACUAGUGGAUCCCCCGGCGCCCGGCGGCUCGAGCCCGGGUAAGUGGAAAUAGUCUGCAUGCCGCCGGGCGCCAUGCCUGCAGGUCGACUCUAGAAAACAUG,binding signal,[7],4.52 log2 enrichment (interaction score)
GGCUAGAACUAGUGGAUCCCCCGGCGCCCGGCGGCUCGAGCCCGGGUAAGCGUAAAUAGUCUGCAUGCCGCCGGGCGCCAUGCCUGCAGGUCGACUCUAGAAAACAUG,binding signal,[8],2.04 log2 enrichment (interaction score)
GGCUAGAACUAGUGGAUCCCCCGGCGCCCGGCGGCUCGAGCCCGGGUAAGUUUAAAUAGUCUGCAUGCCGCCGGGCGCCAUGCCUGCAGGUCGACUCUAGAAAACAUG,binding signal,[9],2.39 log2 enrichment (interaction score)
GGCUAGAACUAGUGGAUCCCCCGGCGCCCGGCGGCUCGAGCCCGGGUAAGUGUAAAUUGUCUGCAUGCCGCCGGGCGCCAUGCCUGCAGGUCGACUCUAGAAAACAUG,binding signal,[10],2.29 log2 enrichment (interaction score)
GGCUAGAACUAGUGGAUCCCCCGGCGCCCGGCGGCUCGAGCCCGGGUAAGUGUAAAUAGUCUGCAUGCCGCCGGGCGCCAUGCCUGCAGGUCGACUCUAGAAAACAUG,binding signal,[1],2.19 log2 enrichment (interaction score)
same,binding signal,[3],2.5 log2 enrichment (interaction score)
same,binding signal,[4],0.95 log2 enrichment (interaction score)
